Assay outcomes from PubChem.
Only some compounds are listed: those with a hit (about 1.2% of all), similar ones and a draw of the others.
PrPC surface inh – reduces human prion protein on the cell surface; P04156; cell surface PrPC, TR-FRET read-out; inhibition, % at 13.8 µM; actives 0.43% (n = 370,000); in the data active = inhibition above about 24%; note: 0% = median of the test wells and 100% = reference compound wells
Rv3671c protease – inhibitors of M. tuberculosis serine protease Rv3671c; P9WHR9; inhibition, % at 5.96 µM; actives 0.048% (n = 320,000); AID 2606; in the data active = inhibition above about 38%;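 note: extracellular domain of Rv3671c used as enzyme; 0% = enzyme with DMSO and 100% = no enzyme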
Target sequence (P9WHR9 whole entry, looked up, the tested form may be a part): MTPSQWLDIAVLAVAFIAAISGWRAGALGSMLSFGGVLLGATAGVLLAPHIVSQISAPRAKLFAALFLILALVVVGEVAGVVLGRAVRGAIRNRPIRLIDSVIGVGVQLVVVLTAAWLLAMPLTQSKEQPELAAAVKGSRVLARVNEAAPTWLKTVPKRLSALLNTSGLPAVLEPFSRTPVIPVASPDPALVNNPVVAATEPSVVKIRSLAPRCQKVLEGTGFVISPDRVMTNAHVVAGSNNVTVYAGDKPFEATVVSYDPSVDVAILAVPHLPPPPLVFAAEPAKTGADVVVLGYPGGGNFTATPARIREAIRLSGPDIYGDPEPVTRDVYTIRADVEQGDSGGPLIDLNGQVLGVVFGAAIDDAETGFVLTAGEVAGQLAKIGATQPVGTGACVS
FadD28 binding – inhibitors of Mycobacterium tuberculosis FadD28 bisubstrate binding. FadD28 bisubstrate probe binding, fluorescence polarization. inhibition, % at 12.5 µM. actives 0.22% (n = 360,000). AID 588549; in the data active = inhibition above about 8.5%, passing the limit was not always enough
UGM FP inh – blocks M. tuberculosis UGM enzyme | P9WIQ1 | inhibition, % at 10 µM | actives 0.06% (n = 320,000) | purified UGM, fluorescence polarization probe displacement; in the data active = inhibition above about 10%, passing the limit was not always enough
SSB-PriA inh – K. pneumoniae PriA-SSBct interaction inhibition; AID 1272365; inhibition, % at 33 µM; actives 0.6% (n = 430,000); AlphaScreen SSBct-PriA binding, biotinylated peptide; in the data active = inhibition mostly above about 37%, no sharp cut-off; inactive = mostly below about 20%;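 note: plate controls were negative control peptide for no effect and reference peptide for full effect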
PrP UTR inh – suppresses PrP 5' UTR mRNA reporter expression | inhibition, % (test concentration not listed) | AID 488862 | actives 0.35% (n = 340,000) | cell-based PrP 5' UTR mRNA reporter, plate reader; in the data active = inhibition above about 52%; note: 0 = median of the neutral control wells
Active calls of the source: *; nt = not tested or not shown; + = active, no number; ! = not active in a repeat.

SMILES	PrPC surface inh	Rv3671c protease	FadD28 binding	UGM FP inh	SSB-PriA inh	PrP UTR inh
Cc1ccc(NC(=O)c2ccccc2NC(=O)C2COc3ccccc3O2)c(C(=O)c2ccccc2)c1 (centres undefined)	nt	nt	nt	nt	61*	nt
Cc1cc(C)c(-c2cc(NC(=O)COC(=O)c3ccc(C#N)cc3)n(-c3ccccc3)n2)cc1C	1	-51	-2	-1	-11	-4
O=C(CCc1ccc(Cl)c(C(F)(F)F)c1)NC(c1cccnc1)C1CCOCC1 (centres undefined)	nt	nt	nt	nt	8	nt
Oc1ccc(CNc2cc(Cl)cc(Cl)c2)c2cccnc12	nt	nt	nt	nt	67*	nt
CN1CCN(NC(=O)c2cc(-c3ccc(Br)s3)nc3ccccc23)CC1	9	-11	-10	2	-2	3
Cn1c(=O)c2cc(NC(=S)NC3CCCCC3)ccc2n1Cc1ccc(Cl)cc1	7	nt	17*	nt	nt	nt
CN(N=Nc1ccc([N+](=O)[O-])cc1)c1ccccc1	3	-7	0	26*	11	-63
CCOC(=O)Cc1csc(NN=Cc2ccccc2)n1	nt	nt	nt	nt	7	nt
O=[N+]([O-])c1ccc(C=Nn2c(CO)nc3ccccc32)s1	nt	nt	nt	nt	7	nt
Oc1ccc(Nc2ccnc3cc(Cl)ccc23)cc1	-4	-3	0	-2	0	-15
CN1c2ccccc2N(C)C1(C)c1ccccc1	1	-30	0	1	42*	-9
O=C(Cn1cncn1)NN=Cc1cc([N+](=O)[O-])ccc1O	nt	nt	nt	nt	40*	nt
CS(=O)(=O)c1ccc(CC(=O)Nc2nnc(-c3cc(Cl)sc3Cl)o2)cc1	nt	nt	nt	nt	+!	nt
COC1CCN(c2ccc(C(=O)NCc3cncc(-c4ccsc4)c3)cc2)C1 (centres undefined)	nt	nt	nt	nt	-7	nt
C=CCN1CC[C@]23c4c5ccc(O)c4OC2[C@H](O)CC[C@@]3(O)[C@H]1C5 (some centres undefined)	-7	5	2	nt	-18	1
O=C(N/N=C/c1c[nH]c2ccccc12)c1cc(Cl)ccc1O	-2	11	16*	4	nt	-18
COc1ccc(NC(=O)CSc2nccn2-c2cccc(OC)c2)cc1	-2	6	-1	-1	-12	-14
Cc1ccc2[nH]c(C)c(C=NNc3nc4ccccc4s3)c2c1	nt	nt	nt	nt	52*	nt
CCC(=O)c1ccc(OCC(=O)Nc2cccc(S(=O)(=O)N3CCCCCC3)c2)cc1	13	nt	13*	nt	3	-12
Cn1nc(C(=O)Nc2nc(-c3ccccn3)cs2)ccc1=O	nt	nt	nt	nt	42	nt
O=c1cc(-c2ccccc2Cl)oc2ccc([N+](=O)[O-])c(O)c12	-3	0	-2	2	-4	-14
O=C(O)c1ccc(O)cn1	nt	nt	nt	nt	88	nt
Nc1ccc2nc(-c3ccccc3)[nH]c2c1	7	-1	-2	2	16	-53
CN(C)S(=O)(=O)c1ccc(N2CCCC2)c(C(=O)Nc2nc3ccc(F)cc3s2)c1	11	-28	-2	-3	2	-24
COC(=O)c1ccc(NC(=S)NC2c3ccccc3CC2O)cc1 (centres undefined)	14	-3	22*	-2	-9	-35
SMILES	PrPC surface inh	Rv3671c protease	FadD28 binding	UGM FP inh	SSB-PriA inh	PrP UTR inh
CC(C)(C)c1ccccc1NC(=O)Nc1nc(C(N)c2ccccc2)cs1 (centres undefined)	0	nt	0	nt	nt	nt
COc1ccc(-n2ccnc2SCC(=O)Nc2ccccc2)cc1	4	-2	-4	3	27	-17
O=S(=O)(NC1CCC(Oc2ccccn2)CC1)C1CC1 (centres undefined)	nt	nt	nt	nt	-2	nt
COCc1ccc(O)c2ncccc12	-3	8	0	-3	94*	-5
CCOC(=O)C1=C(O)/C(=C/c2cn(CC(=O)NCC3CCCO3)c3ccccc23)SC1=Nc1ccc(C)cc1 (centres undefined)	nt	11	-2	22*	4	14
CCCCCc1cc(=O)oc2c(C(CCN3CCCC3)c3ccc(N(C)C)cc3)c(OC)cc(OC)c12 (centres undefined)	-11	7	-6	1	50*	-2
O=C(COC(=O)[C@@H]1CC(O)CN1S(=O)(=O)c1ccccc1[N+](=O)[O-])c1ccccc1 (some centres undefined)	-7	4	-3	4	3	-28
O=C(/C=C/c1ccc(Br)o1)/C=C/c1ccc(Br)o1	nt	nt	nt	nt	39*	nt
COCCOC(=O)c1[nH]c2c(c1C)C(=O)CC(c1ccco1)C2 (centres undefined)	4	5	-2	-1	-7	-5
CC(=NNC(=S)N1CC2CCC(CC2)C1)c1nccs1	-9	nt	-2	nt	57*	12
COc1cccc(-n2ccnc2SCC(=O)Nc2ccccc2C(F)(F)F)c1	nt	nt	nt	nt	44*	nt
COc1cnc(-c2ccccn2)nc1Oc1ccc(F)cc1	nt	nt	nt	nt	109*	nt
O=C(NCCNc1ccc(-n2cccc2)nn1)c1cccs1	nt	nt	nt	nt	24	nt
COc1ccc(CC(=O)N(CCN2CCOCC2)c2nc3ccc(SC)cc3s2)cc1OC	nt	nt	nt	nt	29*	nt
O=C(O)c1ccnc(C(=O)O)c1	-5	-5	-1	4	57*	-3
COC(=O)C1CCN(C2=C(NS(=O)(=O)c3ccc(Cl)cc3)C(=O)c3ccccc3C2=O)CC1	-40	4	1	1	73*	-21
CN1CCN(c2cc(N3CCCC3)ccc2[N+](=O)[O-])CC1	nt	nt	nt	nt	59*	nt
